# Out of some 290,000 compounds screened, about 570 (0.2%) were called active. Not shown: some 1% with an inconclusive outcome. Rule as the data show it: active = inhibition mostly above about 51% (no sharp cut-off); inconclusive = no clear call, values can overlap the other calls; inactive = mostly below about 53%. The list comes from a sample in which actives are over-represented; it also holds similar structures and randomly drawn compounds.
# Molecular target: Voltage-dependent N-type calcium channel subunit alpha-1B (Homo sapiens) (UniProt Q00975)
# Assay: inhibitors of Mint1-CaV2.2 protein interaction, biochemical, HTRF (AID 2073)
# Conditions: at 20 µM, stronger effect = higher value
# [1] = measured here: average of repeat tests
# Sequence of Voltage-dependent N-type calcium channel subunit alpha-1B (Homo sapiens) (Q00975 whole entry, looked up): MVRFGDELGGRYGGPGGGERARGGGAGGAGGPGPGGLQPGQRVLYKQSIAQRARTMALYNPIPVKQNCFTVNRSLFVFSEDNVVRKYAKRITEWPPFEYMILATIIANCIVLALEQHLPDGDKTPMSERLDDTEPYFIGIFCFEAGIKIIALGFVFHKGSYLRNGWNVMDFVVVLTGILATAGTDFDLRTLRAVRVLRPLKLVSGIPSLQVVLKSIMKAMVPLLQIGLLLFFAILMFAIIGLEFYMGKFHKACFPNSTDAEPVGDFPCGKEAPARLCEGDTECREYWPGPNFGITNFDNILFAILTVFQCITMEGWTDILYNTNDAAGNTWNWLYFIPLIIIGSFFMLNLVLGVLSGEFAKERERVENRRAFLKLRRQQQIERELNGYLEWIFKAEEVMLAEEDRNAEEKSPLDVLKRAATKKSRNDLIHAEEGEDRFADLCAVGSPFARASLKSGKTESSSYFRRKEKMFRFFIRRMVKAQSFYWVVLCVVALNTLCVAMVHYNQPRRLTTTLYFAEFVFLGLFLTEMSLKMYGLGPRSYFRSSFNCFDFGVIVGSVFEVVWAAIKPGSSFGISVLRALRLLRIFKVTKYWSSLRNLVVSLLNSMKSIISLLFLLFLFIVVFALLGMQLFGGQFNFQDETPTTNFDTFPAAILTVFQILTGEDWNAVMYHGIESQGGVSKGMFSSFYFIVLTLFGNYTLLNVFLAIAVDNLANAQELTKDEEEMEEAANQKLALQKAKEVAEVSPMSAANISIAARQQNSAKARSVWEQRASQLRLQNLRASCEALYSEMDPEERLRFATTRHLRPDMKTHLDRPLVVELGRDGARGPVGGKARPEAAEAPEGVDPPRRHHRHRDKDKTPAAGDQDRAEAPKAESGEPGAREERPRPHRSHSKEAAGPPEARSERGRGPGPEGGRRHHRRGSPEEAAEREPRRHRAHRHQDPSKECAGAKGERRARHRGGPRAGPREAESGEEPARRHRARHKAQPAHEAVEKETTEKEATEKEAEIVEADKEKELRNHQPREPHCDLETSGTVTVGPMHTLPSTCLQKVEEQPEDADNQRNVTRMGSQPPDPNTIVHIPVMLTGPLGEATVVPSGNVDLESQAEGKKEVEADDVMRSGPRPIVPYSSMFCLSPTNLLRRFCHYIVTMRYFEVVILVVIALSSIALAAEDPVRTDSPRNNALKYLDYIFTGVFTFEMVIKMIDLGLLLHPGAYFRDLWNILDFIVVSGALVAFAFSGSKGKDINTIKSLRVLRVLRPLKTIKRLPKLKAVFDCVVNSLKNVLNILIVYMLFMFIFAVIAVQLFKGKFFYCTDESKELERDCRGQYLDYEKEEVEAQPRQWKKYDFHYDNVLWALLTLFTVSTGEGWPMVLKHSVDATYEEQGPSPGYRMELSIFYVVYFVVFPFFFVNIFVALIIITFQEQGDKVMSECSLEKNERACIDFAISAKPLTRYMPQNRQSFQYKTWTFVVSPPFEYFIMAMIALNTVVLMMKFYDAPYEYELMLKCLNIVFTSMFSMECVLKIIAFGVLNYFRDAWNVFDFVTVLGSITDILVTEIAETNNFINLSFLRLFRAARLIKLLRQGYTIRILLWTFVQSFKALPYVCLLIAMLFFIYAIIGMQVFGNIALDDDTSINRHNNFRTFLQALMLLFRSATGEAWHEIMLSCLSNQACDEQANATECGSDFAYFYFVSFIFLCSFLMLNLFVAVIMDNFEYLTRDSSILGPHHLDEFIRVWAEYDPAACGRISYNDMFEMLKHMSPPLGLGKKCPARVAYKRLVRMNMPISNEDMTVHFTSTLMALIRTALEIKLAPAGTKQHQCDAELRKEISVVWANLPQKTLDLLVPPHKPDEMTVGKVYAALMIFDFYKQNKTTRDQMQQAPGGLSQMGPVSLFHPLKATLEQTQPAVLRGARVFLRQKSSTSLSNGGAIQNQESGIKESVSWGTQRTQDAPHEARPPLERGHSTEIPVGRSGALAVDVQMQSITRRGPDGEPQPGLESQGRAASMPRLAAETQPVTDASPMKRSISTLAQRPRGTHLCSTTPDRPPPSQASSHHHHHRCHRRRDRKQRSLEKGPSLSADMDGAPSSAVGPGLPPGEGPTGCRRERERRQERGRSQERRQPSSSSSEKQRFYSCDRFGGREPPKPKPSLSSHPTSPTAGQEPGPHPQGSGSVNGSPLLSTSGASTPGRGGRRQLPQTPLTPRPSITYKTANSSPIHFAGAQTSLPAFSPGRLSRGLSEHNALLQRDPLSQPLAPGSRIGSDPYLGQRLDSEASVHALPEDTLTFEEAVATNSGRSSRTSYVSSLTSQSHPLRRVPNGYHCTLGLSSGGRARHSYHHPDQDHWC
SMILES,inhibition,inhibition [1]
CCOC(=O)C1=C(Cc2ccc(F)cc2)C(=O)c2ccccc2C1=O,76% (inactive),27.8%
O=c1c(Cl)nc2cc(Cl)ccc2n1CCNc1ncc(C(F)(F)F)cc1Cl,-81.2% (inactive),
CCC(C)NC(=S)N(CCc1ccccc1)Cc1cc2cc(OC)c(OC)cc2[nH]c1=O (centres undefined),7.1% (inactive),
CCOc1cc(C2CC(=O)NC(SCC)=C2C#N)ccc1O (centres undefined),5.2% (inactive),
CCc1ccc(Nc2n[n+](-c3ccccc3)c(-c3ccc(OC)c(Br)c3)s2)cc1,19.2% (inactive),
O=C(c1ccc2nc(-c3ccco3)c(-c3ccco3)nc2c1)N1CCN(c2ccccc2)CC1,47.9% (inactive),
O=S(=O)(Cc1ccccc1)N1CCN(c2ncccn2)CC1,7.7% (inactive),
Cc1ccc(C(C)C)c(OCc2ccc(C(=O)N/N=C/c3ccc(O)c(O)c3)cc2)c1,20.5% (inactive),
COCCCNC(=O)Cn1nnc(-c2ccc(NC(=O)c3ccc(F)cc3)cc2)n1,25.2% (inactive),
N/C(Cc1cccc2ccccc12)=N\OC(=O)c1ccc(Br)o1,56.5% (active),
O=C1CSC(c2ccccc2)N1c1nnc(C23CC4CC(CC(C4)C2)C3)s1 (centres undefined),1.5% (inactive),
O=C(OCc1cc(=O)n2c(n1)sc1ccccc12)c1ccc(O)cc1O,60.2% (active),
CCOC(=O)c1sc2nc3c(SCCC#N)cc(C(=O)c4cc(F)ccc4O)cn3c(=O)c2c1C,43.6% (inactive),
COc1ccc(/C=C2\SC(N3CCCCC3)=NC2=O)cc1,3.8% (inactive),
O=C(O)CCCCCCCC(=O)O,0.9% (inactive),
Cc1ccc(N=C2NC(=O)/C(=C/C=C/c3ccco3)S2)cc1C,76% (active),
NC1=NC(=Nc2ccc(Br)cc2)c2ccccc21,-1.5% (inactive),
Cc1ccccc1OCC(=O)N/N=C/c1ccc([N+](=O)[O-])o1,6.4% (inactive),
O=C(NN1C(=O)C2C3C=CC(C3)C2C1=O)c1ccncc1 (centres undefined),5.7% (inactive),
COCCCNC(=O)c1cccn2c(=O)c3cc4ccccc4cc3nc12,-3.3% (inactive),
CCCC(=O)c1cc2cc(Cl)ccc2oc1=O,-2.8% (inactive),
CN(C)c1ccc(O)c2c1CC1CC3[C@@H](N(C)C)C(=O)C(C(N)=O)=C(O)[C@]3(O)C(=O)C1=C2O (some centres undefined),22.3% (inactive),
OCCNc1nc(-c2ccccc2)c2cc(Cl)ccc2n1,15.1% (inactive),
CC1(C)CC2CC(C)(CN2C(=S)Nc2ccccc2)C1 (centres undefined),12.7% (inactive),
Oc1ccc(N=C/C=C/c2cccc(Br)c2)cc1-c1nc2ccccc2s1,66.6% (inactive),5%
O=[N+]([O-])c1ccccc1-c1ccc(/C=N/n2cnnc2)o1,-7.6% (inactive),
CC1(C)OC(=O)C(=CNc2ccccc2)C(=O)O1,-0.4% (inactive),
Nc1ccc2nc(-c3cccc(-c4nc5ccc(N)cc5[nH]4)c3)[nH]c2c1,46.7% (inactive),

SMILES,inhibition,inhibition [1]
COc1ccc(N2C(=O)c3cc4ccccc4cc3C2=O)cc1,4.4% (inactive),
Cc1ccc(-c2cc(-c3ccco3)c3c(N)c(C(=O)NN)oc3n2)cc1,55.5% (inactive),31.3%
CCn1c(SCc2ccc(C)cc2)nnc1-c1cnccn1,1.9% (inactive),
COc1cc2c(cc1NC(=O)C(C)OC(=O)c1ccc(S(=O)(=O)Nc3ccccc3Cl)cc1)oc1ccccc12 (centres undefined),56.6% (active),
CCCNC(=O)CSc1nccn1Cc1ccco1,-17.8% (inactive),
CCCOc1ccc(/C=C2\SC(N)=NC2=O)cc1OC,-3% (inactive),
N#C/C(=C\c1ccc(C(=O)O)cc1)c1nc2sc3c(c2c(=O)[nH]1)CCCC3,73.5% (active),
CP(=O)(COC(=O)c1ccccc1)COC(=O)c1ccccc1,-9.7% (inactive),
Cc1ccc(C(=O)NCCSc2ccccc2)cc1S(=O)(=O)Nc1ccccc1,-1.8% (inactive),
Cc1ccc(C)c(S(=O)(=O)NCc2ccc(C(=O)N3CCOCC3)cc2)c1,-3.9% (inactive),
Oc1ccc(Cl)cc1C=Nc1ccc2c3c(cccc13)CC2,50.4% (inactive),11.1%
OC[C@@H]1CCCN1Cc1cn(-c2ccccc2)nc1-c1ccc2c(c1)OCO2,8.1% (inactive),
CCc1ccc(OCC(=O)NC(NC(=S)Nc2ccccc2C)C(Cl)(Cl)Cl)cc1 (centres undefined),-12.1% (inactive),
CCCOc1cccc(C(=O)O)c1,-5.1% (inactive),
COc1ccc2nc3cccc(OC)c3nc2c1,61.8% (active),
CN1CCN(C(CC(=O)Nc2cccc(O)c2)C(=O)O)CC1 (centres undefined),0.5% (inactive),
COCCn1c(C)cc(C(=O)COc2cccnc2[N+](=O)[O-])c1C,-4% (inactive),
O=C(c1cccs1)N1CCN=C1SCc1cccnc1,-1.3% (inactive),
FC(F)(F)Oc1ccc(NC(=S)NCCCN2CCOCC2)cc1,-16.9% (inactive),
COc1cc2c(cc1NC(=S)NC(=O)/C=C/c1ccco1)oc1ccccc12,53.2% (active),
N#Cc1c(N)n(Cc2ccccc2)c(=O)c2cc([N+](=O)[O-])ccc12,2% (inactive),
Cc1ccc(N2C(=O)c3ccc(C(=O)O)cc3C2=O)cc1C,-1.3% (inactive),
Cc1ccc(-n2ncc3c2CCCC3NC(=O)CCn2ccnc2C)cc1C (centres undefined),-3.7% (inactive),
O=C1c2ccccc2C(=O)N1c1ccc(-c2nc3ccccc3o2)cc1,67.9% (active),
Cc1ccc(N=C2CSC(=O)N2)cc1,-2.7% (inactive),
COc1cc2ccccc2nn1,22.3% (inactive),
O=C(O)CC/C(=C\c1ccc(Cl)c([N+](=O)[O-])c1)c1nc2ccccc2s1,6.1% (inactive),

# — PubChem BioAssay AID2073 (Sanford-Burnham Center for Chemical Genomics, 2009)
